# Inconclusive results are not listed. The source made the active and inactive calls. Rule for the calls: active = hit-call score of the fitted dose curve at least 0.9, where 1 is the maximum; inconclusive = response in the unintended direction; inactive = score below 0.9.
# What was measured:
# [1] = target: Glycogen synthase kinase-3 beta (Homo sapiens) (UniProt P49841); test: NVS_ENZ_hGSK3b: NovaScreen (NVS) Enzymatic Assay for human Glycogen Synthase Kinase-3 beta (GSK3b) (AID 2283165)
# In short: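 Recombinant enzyme with specific fluorescent substrate, 1 h, product separated by electrophoretic mobility shift. Primary duplicate screen at 25 uM; actives (e.g. 30% inhibition) followed in singleton concentration-response to 50 uM. Signal loss fitted versus DMSO.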
# [2] = target: human c-Jun N-terminal Kinases (JNK2), MAPK9 (gene 5601) (UniProt P45984); test: NVS_ENZ_hJNK2: NovaScreen (NVS) Enzymatic Assay for human c-Jun N-terminal Kinases (JNK2) (AID 2283171)
# In short: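 Chemicals first tested in duplicate at 25 uM, then in singleton concentration series up to 50 uM, against extracted JNK2 enzyme. Activity loss read by fluorescence with mobility-shift separation 1 h post-dose; DMSO baseline.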
# [3] = target: Mitogen-activated protein kinase 3 (Homo sapiens) (UniProt P27361); test: NVS_ENZ_hMAPK3: NovaScreen (NVS) Enzymatic Assay for human Mitogen-Activated Protein Kinase 3 (MAPK 3) (AID 2283177)
# In short: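 Chemicals were first tested in duplicate at 25 uM, with hits re-run as concentration series (max 50 uM). Recombinant enzyme activity, measured 1 h post-dose in a cell-free format, was read by fluorescence/mobility shift relative to DMSO.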
# [4] = target: human MAP Kinase-Activated Protein Kinase 2 (MAPKAPK2), MAPKAPK2 (gene 9261) (UniProt P49137); test: NVS_ENZ_hMAPKAPK2: NovaScreen (NVS) Enzymatic Assay for human MAP Kinase-Activated Protein Kinase 2 (MAPKAPK2) (AID 2283178)
# In short: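 Chemicals screened in duplicate at 25 uM, then to 50 uM top concentration in concentration-response, against recombinant human MAPKAPK2; substrate conversion read 1 hr post-dosing by fluorescence after electrophoretic mobility-shift separation, loss-of-signal relative to DMSO.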
# [5] = target: human Ephrin type-A Receptor 1 (EphA1), EPHA1 (gene 2041) (UniProt P21709); test: NVS_ENZ_hEphA1: NovaScreen (NVS) Enzymatic Assay for human Ephrin type-A Receptor 1 (EphA1) (AID 2283158);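 note: activity is signal loss versus DMSO meaning EphA1 kinase inhibition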
# In short: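 Cell-free enzymatic assay with recombinant EphA1 and fluorescent substrate; product separated by electrophoretic mobility shift, fluorescence intensity read 1 hour after dosing. Loss of signal versus DMSO baseline; primary duplicate screen at 25 uM, actives followed to 50 uM top concentration.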
# [6] = target: human FYN Proto-Oncogene, Src family Tyrosine Kinase (Fyn), FYN (gene 2534) (UniProt P06241); test: NVS_ENZ_hFyn: NovaScreen (NVS) Enzymatic Assay for human FYN Proto-Oncogene, Src family Tyrosine Kinase (Fyn) (AID 2283161)
# In short: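 Cell-free kinase activity read by fluorescence after mobility-shift separation of substrate and product, 1 h post-dose. Initial single concentration 25 uM in duplicate, then concentration-response follow-up; DMSO baseline.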
# [7] = target: human Janus Kinase 2 (Jak2), JAK2 (gene 3717) (UniProt O60674); test: NVS_ENZ_hJak2: NovaScreen (NVS) Enzymatic Assay for human Janus Kinase 2 (Jak2) (AID 2283169)
# In short: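 Single-point duplicate screen at 25 uM, with hits run in concentration series to a 50 uM top dose. Substrate-product separation by mobility shift with fluorescence detection, 1 h post-dosing; DMSO baseline.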
# [8] = target: Collagenase 3 (Homo sapiens) (UniProt P45452); test: NVS_ENZ_hMMP13: NovaScreen (NVS) Enzymatic Assay for human Matrix Metalloproteinase-13 (MMP13) (AID 2283182)
# Method: NVS_ENZ_hMMP13 is a biochemical, single-readout assay that uses extracted gene-proteins in a cell-free assay. Measurements were taken 1 hour after chemical dosing in a 96-well plate.NVS_ENZ_hMMP13 is one of one assay component(s) measured or calculated from the NVS_ENZ_hMMP13 assay. It is designed to make measurements of enzyme activity, a form of enzyme reporter, as detected with fluorescence intensity signals by Fluorescence technology.Data from the assay component NVS_ENZ_hMMP13 was analyzed into 1 assay endpoint. This assay endpoint, NVS_ENZ_hMMP13, was analyzed in the positive analysis fitting direction relative to DMSO as the negative control and baseline of activity. Using a type of enzyme reporter, loss-of-signal activity can be used to understand changes in the enzymatic activity as they relate to the gene MMP13. Furthermore, this assay endpoint can be referred to as a primary readout, because this assay has produced multiple assay endpoints where this one serves a enzymatic activity function. To generalize the intended target to other relatable targets, this assay endpoint is annotated to the protease intended target family, where the subfamily is matrix metalloproteinase.
# Binding assays used specific radioligands (tritiated, iodinated) with non-radioactive competitive displacement ligands in agonist or antagonist protocols (as indicated) and various reference compounds and inhibitors to titrate specific binding to receptors and transporters. Most enzyme assays (CYPs, kinases, phosphatases, proteases, HDACs) used recombinant protein and specific substrates (fluorescence mostly, some colorimetric and radioactive) and inhibitors, followed by a biochemical separation of substrate and product. All assays for the biochemical HTS were initially run in duplicate at a single concentration (10 uM for CYP450 assays and 25 uM for all others). […]
# [9] = target: Histone deacetylase 3 (Homo sapiens) (UniProt O15379); test: NVS_ENZ_hHDAC3: NovaScreen (NVS) Enzymatic Assay for human Histone Deacetylase 3 (HDAC3) (AID 2283163)
# In short: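 Cell-free enzyme format: loss of fluorescent product after mobility-shift separation, 1 h incubation, recombinant human HDAC3. Single 25 uM duplicate screen first, then concentration series to a 50 uM top for hits; DMSO as baseline.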
# [10] = target: human LYN Proto-Oncogene, Src family Tyrosine Kinase (LynA), LYN (gene 4067) (UniProt P07948); test: NVS_ENZ_hLynA: NovaScreen (NVS) Enzymatic Assay for human LYN Proto-Oncogene, Src family Tyrosine Kinase (LynA) (AID 2283173)
# In short: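 Recombinant kinase with fluorescent substrate; product separated from substrate by electrophoretic mobility shift and read 1 h after dosing. Duplicate screen at 25 uM, then concentration-response up to 50 uM; activity scored as signal loss against DMSO.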
# Mitogen-activated protein kinase 3 (Homo sapiens), sequence (P27361 whole entry, looked up): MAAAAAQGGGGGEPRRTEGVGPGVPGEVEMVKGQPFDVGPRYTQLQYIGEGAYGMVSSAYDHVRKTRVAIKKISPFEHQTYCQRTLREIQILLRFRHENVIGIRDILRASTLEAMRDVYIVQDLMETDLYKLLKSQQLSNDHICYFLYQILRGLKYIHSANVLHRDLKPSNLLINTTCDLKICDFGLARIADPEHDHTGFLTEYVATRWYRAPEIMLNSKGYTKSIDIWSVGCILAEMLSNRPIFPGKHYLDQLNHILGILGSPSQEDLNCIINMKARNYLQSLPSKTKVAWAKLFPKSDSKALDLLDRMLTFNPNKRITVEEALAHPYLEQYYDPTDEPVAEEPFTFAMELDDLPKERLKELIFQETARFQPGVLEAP
# Glycogen synthase kinase-3 beta (Homo sapiens), sequence (P49841 whole entry, looked up): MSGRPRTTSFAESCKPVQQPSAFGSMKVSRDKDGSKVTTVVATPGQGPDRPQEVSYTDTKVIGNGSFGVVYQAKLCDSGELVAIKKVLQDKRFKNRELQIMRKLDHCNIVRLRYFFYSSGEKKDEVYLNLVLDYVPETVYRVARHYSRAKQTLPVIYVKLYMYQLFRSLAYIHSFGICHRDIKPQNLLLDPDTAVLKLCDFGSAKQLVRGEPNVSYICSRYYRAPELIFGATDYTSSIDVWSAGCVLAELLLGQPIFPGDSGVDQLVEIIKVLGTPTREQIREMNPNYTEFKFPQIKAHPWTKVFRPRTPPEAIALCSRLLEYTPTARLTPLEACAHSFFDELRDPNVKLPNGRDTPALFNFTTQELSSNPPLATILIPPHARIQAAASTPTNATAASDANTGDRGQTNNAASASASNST
# human MAP Kinase-Activated Protein Kinase 2 (MAPKAPK2), MAPKAPK2 (gene 9261), sequence (P49137 whole entry, looked up): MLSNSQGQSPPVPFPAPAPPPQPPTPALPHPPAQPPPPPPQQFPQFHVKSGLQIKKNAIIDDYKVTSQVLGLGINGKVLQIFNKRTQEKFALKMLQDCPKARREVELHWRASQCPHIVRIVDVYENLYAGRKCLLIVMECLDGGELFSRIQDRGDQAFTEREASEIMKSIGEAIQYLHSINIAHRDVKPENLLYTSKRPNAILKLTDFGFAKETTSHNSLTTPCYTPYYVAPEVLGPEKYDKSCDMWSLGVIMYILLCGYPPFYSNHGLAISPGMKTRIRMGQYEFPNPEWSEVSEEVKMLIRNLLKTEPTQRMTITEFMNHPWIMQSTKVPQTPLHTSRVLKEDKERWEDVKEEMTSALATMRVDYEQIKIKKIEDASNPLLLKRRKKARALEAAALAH
# human c-Jun N-terminal Kinases (JNK2), MAPK9 (gene 5601), sequence (P45984 whole entry, looked up): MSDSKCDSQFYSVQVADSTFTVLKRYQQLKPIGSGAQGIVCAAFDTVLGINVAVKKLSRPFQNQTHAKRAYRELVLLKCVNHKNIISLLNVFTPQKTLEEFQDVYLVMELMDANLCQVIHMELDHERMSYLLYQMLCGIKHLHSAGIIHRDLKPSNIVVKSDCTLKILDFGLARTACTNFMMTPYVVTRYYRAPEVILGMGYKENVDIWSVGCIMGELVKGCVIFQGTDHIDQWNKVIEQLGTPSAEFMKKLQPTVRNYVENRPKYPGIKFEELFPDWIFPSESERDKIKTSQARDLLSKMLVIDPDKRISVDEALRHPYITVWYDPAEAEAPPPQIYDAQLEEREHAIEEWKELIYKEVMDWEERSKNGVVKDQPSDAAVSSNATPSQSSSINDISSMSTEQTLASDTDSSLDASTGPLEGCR
# human Janus Kinase 2 (Jak2), JAK2 (gene 3717), sequence (O60674 whole entry, looked up): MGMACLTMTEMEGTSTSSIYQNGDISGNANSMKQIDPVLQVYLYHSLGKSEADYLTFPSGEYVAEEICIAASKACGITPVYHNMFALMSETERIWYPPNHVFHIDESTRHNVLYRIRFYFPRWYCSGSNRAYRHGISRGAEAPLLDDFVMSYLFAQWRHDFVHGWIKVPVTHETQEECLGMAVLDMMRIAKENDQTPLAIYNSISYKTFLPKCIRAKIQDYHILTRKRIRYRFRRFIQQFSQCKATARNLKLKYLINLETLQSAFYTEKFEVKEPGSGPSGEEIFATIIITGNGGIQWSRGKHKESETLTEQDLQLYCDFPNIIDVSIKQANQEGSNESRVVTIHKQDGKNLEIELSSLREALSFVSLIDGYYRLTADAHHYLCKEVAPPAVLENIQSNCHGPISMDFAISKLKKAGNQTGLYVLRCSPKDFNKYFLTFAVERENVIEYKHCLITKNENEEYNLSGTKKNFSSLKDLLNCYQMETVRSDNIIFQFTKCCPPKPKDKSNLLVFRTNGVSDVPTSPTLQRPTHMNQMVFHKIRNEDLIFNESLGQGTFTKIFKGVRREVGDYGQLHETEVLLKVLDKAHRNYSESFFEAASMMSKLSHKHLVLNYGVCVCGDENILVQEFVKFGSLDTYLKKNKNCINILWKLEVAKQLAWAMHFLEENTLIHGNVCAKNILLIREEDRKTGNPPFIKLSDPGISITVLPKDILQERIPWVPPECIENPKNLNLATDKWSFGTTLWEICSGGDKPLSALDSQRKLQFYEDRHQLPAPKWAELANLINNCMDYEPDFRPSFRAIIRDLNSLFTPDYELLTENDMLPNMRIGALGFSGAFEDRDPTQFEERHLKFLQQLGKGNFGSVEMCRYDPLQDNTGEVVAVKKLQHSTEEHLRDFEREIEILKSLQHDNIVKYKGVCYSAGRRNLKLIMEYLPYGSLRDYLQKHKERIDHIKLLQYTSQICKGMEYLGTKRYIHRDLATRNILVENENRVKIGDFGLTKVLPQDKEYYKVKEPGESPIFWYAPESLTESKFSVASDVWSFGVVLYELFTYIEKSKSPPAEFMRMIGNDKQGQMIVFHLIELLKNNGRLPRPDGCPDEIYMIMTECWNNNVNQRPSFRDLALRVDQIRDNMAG
# human Ephrin type-A Receptor 1 (EphA1), EPHA1 (gene 2041), sequence (P21709 whole entry, looked up): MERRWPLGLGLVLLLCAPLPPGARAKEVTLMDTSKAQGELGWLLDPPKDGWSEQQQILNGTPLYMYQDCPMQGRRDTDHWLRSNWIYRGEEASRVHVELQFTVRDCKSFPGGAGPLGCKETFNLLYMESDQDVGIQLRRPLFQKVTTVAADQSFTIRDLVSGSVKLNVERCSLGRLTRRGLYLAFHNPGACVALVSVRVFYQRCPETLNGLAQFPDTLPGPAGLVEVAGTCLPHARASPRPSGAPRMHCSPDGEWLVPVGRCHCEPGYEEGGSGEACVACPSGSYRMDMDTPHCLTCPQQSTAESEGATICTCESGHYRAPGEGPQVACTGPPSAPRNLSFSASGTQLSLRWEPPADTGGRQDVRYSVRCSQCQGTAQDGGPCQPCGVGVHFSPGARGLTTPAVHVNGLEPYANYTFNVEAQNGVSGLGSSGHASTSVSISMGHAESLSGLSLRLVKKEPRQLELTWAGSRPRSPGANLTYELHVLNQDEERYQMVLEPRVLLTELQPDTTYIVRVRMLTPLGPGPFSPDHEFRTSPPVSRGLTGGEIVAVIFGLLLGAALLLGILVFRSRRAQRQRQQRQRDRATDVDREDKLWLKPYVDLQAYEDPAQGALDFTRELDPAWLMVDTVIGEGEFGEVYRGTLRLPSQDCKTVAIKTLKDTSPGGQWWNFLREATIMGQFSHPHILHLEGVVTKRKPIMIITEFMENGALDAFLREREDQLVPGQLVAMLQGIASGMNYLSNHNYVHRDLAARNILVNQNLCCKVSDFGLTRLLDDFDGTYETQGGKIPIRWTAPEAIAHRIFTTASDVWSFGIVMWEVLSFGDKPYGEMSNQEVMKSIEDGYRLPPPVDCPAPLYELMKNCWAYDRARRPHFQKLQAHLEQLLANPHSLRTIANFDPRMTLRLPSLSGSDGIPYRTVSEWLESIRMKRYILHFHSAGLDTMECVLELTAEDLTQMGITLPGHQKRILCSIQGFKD
# human FYN Proto-Oncogene, Src family Tyrosine Kinase (Fyn), FYN (gene 2534), sequence (P06241 whole entry, looked up): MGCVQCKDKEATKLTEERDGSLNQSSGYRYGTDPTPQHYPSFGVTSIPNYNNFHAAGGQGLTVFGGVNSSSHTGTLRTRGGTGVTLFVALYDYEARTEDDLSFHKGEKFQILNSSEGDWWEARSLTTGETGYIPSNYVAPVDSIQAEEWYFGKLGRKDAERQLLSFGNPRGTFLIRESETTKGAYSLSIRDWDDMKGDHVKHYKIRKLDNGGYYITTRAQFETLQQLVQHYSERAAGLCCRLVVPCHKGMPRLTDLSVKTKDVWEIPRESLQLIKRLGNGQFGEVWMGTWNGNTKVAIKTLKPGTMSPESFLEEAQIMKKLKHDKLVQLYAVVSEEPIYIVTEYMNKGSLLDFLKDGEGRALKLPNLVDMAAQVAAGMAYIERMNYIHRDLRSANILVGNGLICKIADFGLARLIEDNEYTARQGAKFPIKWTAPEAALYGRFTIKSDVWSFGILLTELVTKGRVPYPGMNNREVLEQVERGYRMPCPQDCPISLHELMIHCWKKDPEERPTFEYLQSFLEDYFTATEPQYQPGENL
# human LYN Proto-Oncogene, Src family Tyrosine Kinase (LynA), LYN (gene 4067), sequence (P07948 whole entry, looked up): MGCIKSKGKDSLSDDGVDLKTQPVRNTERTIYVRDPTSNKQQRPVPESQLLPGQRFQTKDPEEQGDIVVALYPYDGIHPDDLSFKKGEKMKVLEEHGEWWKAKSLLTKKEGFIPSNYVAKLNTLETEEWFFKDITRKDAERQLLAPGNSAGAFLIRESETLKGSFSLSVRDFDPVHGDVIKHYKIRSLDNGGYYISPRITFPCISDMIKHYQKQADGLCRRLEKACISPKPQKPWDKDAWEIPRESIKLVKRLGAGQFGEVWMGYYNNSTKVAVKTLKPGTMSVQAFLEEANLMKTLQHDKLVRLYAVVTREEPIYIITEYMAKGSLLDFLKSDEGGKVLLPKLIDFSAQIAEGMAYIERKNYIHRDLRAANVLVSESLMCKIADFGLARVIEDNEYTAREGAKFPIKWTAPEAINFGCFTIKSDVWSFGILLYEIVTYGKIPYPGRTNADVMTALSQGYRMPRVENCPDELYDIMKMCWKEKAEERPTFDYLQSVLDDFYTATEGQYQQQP
smiles,measurement,setting,value
N#C[C@@H]1CC(F)(F)CN1C(=O)CNC1CC2CCC(C1)N2c1ncccn1 (stereo partly specified),outcome,[1],inactive
same,outcome,[2],inactive
same,outcome,[3],inactive
CCOC(=O)CC(O)(CC(=O)OCC)C(=O)OCC,outcome,[1],inactive
CC[C@H](c1ccc(O)cc1)[C@@H](CC)c1ccc(O)cc1,outcome,[4],inactive
O=C(O)Cc1cc(I)c(Oc2cc(I)c(O)c(I)c2)c(I)c1,outcome,[5],inactive
same,outcome,[6],inactive
same,outcome,[1],inactive
same,outcome,[7],inactive
same,outcome,[2],inactive
same,outcome,[3],inactive
Cc1oc(-c2ccccc2)nc1CCOc1ccc(C[C@H](Nc2ccccc2C(=O)c2ccccc2)C(=O)O)cc1,outcome,[1],inactive
same,AC50,[8],7.33 µM (active)
CCCCCCCCC(=O)O,outcome,[1],inactive
O=c1c(-c2ccc(O)cc2)coc2cc(O)ccc12,outcome,[1],inactive
Oc1cccc(O)c1,outcome,[1],inactive
CCC(=C(c1ccc(O)cc1)c1ccc(OCCN(C)C)cc1)c1ccccc1,outcome,[6],inactive
CCCCCCCCOC(=O)CCCCCCCCC(=O)OCCCCCCCC,outcome,[1],inactive
same,outcome,[7],inactive
O=[N+]([O-])c1ccc(O)cc1,outcome,[1],inactive
same,outcome,[4],inactive
CCc1nn(C2CCCCC2)c2cc(C3(C#N)CCC(C(=O)O)CC3)ccc12 (stereo unspecified),AC50,[8],19.4 µM (active)
Nc1cccc2c(N)cccc12,outcome,[9],inactive
CC(C)(C)c1ccc(O)c(C(C)(C)C)c1,outcome,[1],inactive
OC1CCC(C2CCCCC2)CC1 (stereo unspecified),outcome,[4],inactive
CC(C)(C)CC(C)(C)c1ccc(O)c(-n2nc3ccccc3n2)c1,outcome,[7],inactive
CCN(CC)CCNc1ccc(CNC=O)c2sc3ccc(OC)cc3c(=O)c12,AC50,[6],2.1 µM (active)
same,outcome,[7],inactive
same,outcome,[2],inactive
same,outcome,[10],inactive
ClC1=C(Cl)C(Cl)(Cl)C(Cl)=C1Cl,outcome,[5],inactive
same,outcome,[1],inactive
O=C(O)c1ccccc1C(c1ccc(O)cc1)c1ccc(O)cc1,outcome,[3],inactive
CCCCCCCCCCCCCC[N+](C)(C)C,outcome,[5],inactive
C=C(C)C(=O)OCCC(F)(F)C(F)(F)C(F)(F)C(F)(F)C(F)(F)C(F)(F)F,outcome,[7],inactive
CCCCCCCCCCCCc1ccccc1S(=O)(=O)O,AC50,[1],14.2 µM (active)
same,AC50,[7],18.5 µM (active)
same,AC50,[2],29.6 µM (active)
same,AC50,[3],18 µM (active)
same,AC50,[4],26.5 µM (active)
same,AC50,[8],31.8 µM (active)
COCC(C)O (stereo unspecified),outcome,[5],inactive
OCCC(F)(F)C(F)(F)C(F)(F)C(F)(F)C(F)(F)C(F)(F)C(F)(F)C(F)(F)F,outcome,[4],inactive
C[C@@H]1C[C@H]2[C@@H]3CCC4=CC(=O)C=C[C@]4(C)[C@@]3(F)[C@@H](O)C[C@]2(C)[C@@]1(O)C(=O)COP(=O)(O)O,outcome,[5],inactive
CC(C)(C)c1cc(C(C)(C)C)c(O)c(C(C)(C)C)c1,outcome,[1],inactive
CN1CCN(c2ccccc2/C=C2\SCCN(c3ccc(Cl)c(Cl)c3)C2=O)CC1,outcome,[7],inactive
COCC(C)OCC(C)O (stereo unspecified),outcome,[1],inactive
same,outcome,[7],inactive
CCCCCCCC(=O)O,outcome,[6],inactive
same,outcome,[7],inactive
same,outcome,[10],inactive
same,outcome,[3],inactive
Oc1cc2ccccc2c2ccccc12,AC50,[7],25 µM (active)
CCCCCCCCCCCCCCCS(=O)(=O)Oc1ccccc1,outcome,[7],inactive
Cc1cc(CCN2CCN(c3nsc4ccccc34)CC2)cc2c1NC(=O)CC2(C)C,outcome,[1],inactive
same,outcome,[7],inactive
